Records with an inconclusive call do not appear. Activity calls are given as the source filed them.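 How the source made its calls: active means active at all three treatment times, each with half-maximal potency within twice the top valid dose, signal falling; inconclusive means treatment times disagree on the call; inactive means inactive at all three times, including opposite responses.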
Assay: CCRF-CEM leukemia cell cytotoxicity, late-stage follow-up, mechanism study for HRAS target identification, Alamar Blue fluorescence, several timepoints, dry powder (AID 720617)
Conditions: activity change: measured here: 8 h treatment viability, at 35 µM, stronger effect = lower value

| Structure (SMILES) | activity change | outcome |
| --- | --- | --- |
| Cc1onc(C(=O)N2CCN(C(c3ccncc3)c3ccncc3)CC2)c1[N+](=O)[O-] | -0.515% | inactive |
| CCC(=O)N(c1ccc(OC)c(Cl)c1)C(C(=O)NCCc1ccccc1)c1cccs1 (centres undefined) | 6.85% | inactive |
